The structures appear in SMILES notation. The whole screen tested about 290,000 compounds, of which about 890 (0.31%) were called active. The sample holds actives, similar compounds and a random draw of the others, so the mix is not that of the screen. Cut-off read from the data, not from the text of the source: active = inhibition mostly above about 52% (no sharp cut-off); inactive = mostly below about 76%.

A short description of this assay: inhibitors of HIV fusion peptide binding, primary screen, biochemical, uHTS, fluorescence dequenching (AID 1986). To be noted: cell-free peptide binding, 30 min, stronger effect = higher value.
[1] abbreviates: measured here: repeat confirmation average inhibition, at 18.6 µM.

What is called inhibition is the relative decrease from the control value, in per cent. `CCN(CC)c1ccc2c(C)c(Cl)c(=O)oc2c1`: the inhibition (at 20 µM) was 4.7% (inactive).

With `Cc1cc(C)c(NC(=O)CCCSc2nnc(N)s2)c(C)c1`, where the note is “at 20 µM”, the inhibition was -0.5% (inactive).

As to `Cc1cc(-c2ccccc2)n2ncnc2n1`, the inhibition (at 20 µM) was 0.4% (inactive).

Consider `CC(C)(C)c1ccc(C(=O)Nc2cccc3ncccc23)cc1`, for which the inhibition was 62% (active) (at 20 µM) and 65.1% under setting [1].

As to `O=C(/C=C/c1ccccc1)Nc1ccc(Cl)cn1`, under “at 20 µM”, the inhibition is 1% (inactive).

Regarding `Cn1cccc1CC(=O)N/N=C\c1ccccc1`, the inhibition (at 20 µM) was -0.6% (inactive).

In the case of `COc1cc(/C=C2/C(=N)N3C(=NC2=O)SN=C3S(C)(=O)=O)ccc1OC(=O)c1ccco1`, the inhibition is, setting by setting: (at 20 µM) 58.3% (inactive); under setting [1], 49.7%.

Regarding `CCCCOc1ccc(-c2cc(C(F)(F)F)c(C#N)c(SCC(=O)O)n2)cc1`, the inhibition (at 20 µM) was 79.3% (active).

Regarding `O=C1c2ccsc2SCCN1Cc1c(F)cccc1Cl`, under “at 20 µM”, the inhibition is -0.5% (inactive).

For `Cc1sc2nc(C3CC3)nc(N3CCN(S(=O)(=O)c4ccc(F)cc4)CC3)c2c1C`, under “at 20 µM”, the inhibition was -0.3% (inactive).

Turning to `COc1cccc(OC)c1OCCCOc1ccc([N+](=O)[O-])cc1Cl`, the inhibition (at 20 µM) is 1.3% (inactive).

In the case of `O=C(CCCl)Nc1cc(SCCO)cc([N+](=O)[O-])c1`, the inhibition (at 20 µM) is 0.1% (inactive).

Regarding `O=C(O)c1c2c(nc3ccccc13)/C(=C/c1cccc([N+](=O)[O-])c1)CCC2`, the inhibition (at 20 µM) is 2.3% (inactive).

As for `CCCOc1ccc(-c2cc(C(F)(F)F)c(C#N)c(SCC(=O)O)n2)cc1`, the inhibition (at 20 µM) is 29.9% (inactive).

As for `COc1cc(/C=N/N=C2/NC(=O)C(CC(=O)O)S2)ccc1OCc1ccc(Cl)cc1` (stereo not given), the inhibition (at 20 µM) is 51.8% (active).

As for `COc1c2ccccc2c(OC)c2ccccc12`, the inhibition (at 20 µM) is 1.5% (inactive).

Consider `COC(=O)c1ccc(COc2ccc(/C=N/Nc3cccc(C(=O)O)c3)cc2)cc1`, for which the inhibition (at 20 µM) was 58.9% (active).

Consider `CC1=CC(=C(C#N)c2nc3ccccc3s2)C=C(C)N1c1ccc(F)cc1F`, for which, for the setting “at 20 µM”, the inhibition is 22.6% (inactive).

With `N#CC1=C(N)n2c(s/c(=C\c3ccco3)c2=O)=C(C#N)C1c1ccco1` (stereo not given), where the note is “at 20 µM”, the inhibition was 26% (inactive).

On to `O=C(Nc1ccc(N2CCOCC2)cc1)C1(S(=O)(=O)c2ccccc2)CC1`, for which the inhibition (at 20 µM) was -1.1% (inactive).

Regarding `CSC1=NSC2=NC(=O)/C(=C\c3coc4ccccc4c3=O)C(=N)N12`, the inhibition (at 20 µM) was 44.5% (inactive).

With `Cc1ccc(C)c(NC(=O)c2ccccc2NS(=O)(=O)c2cc([N+](=O)[O-])ccc2C)c1`, the inhibition (at 20 µM) is 47.1% (inactive).

On to `COc1ccc(-c2cc(C(F)(F)F)c(C#N)c(SCC(=O)O)n2)cc1`, for which the inhibition (at 20 µM) was 2.9% (inactive).

On to `O=C1/C(=C/c2ccc(N3CCOCC3)o2)SC(=Nc2ccccc2)N1CCc1c[nH]c2ccccc12`, for which the inhibition (at 20 µM) is 37.2% (inactive).

With `Cc1nn(-c2ccccc2)c(N2CCCC2)c1/C=N/Nc1ccc(S(=O)(=O)Nc2ccccc2)cc1[N+](=O)[O-]`, where the note is “at 20 µM”, the inhibition is -3.9% (inactive).

As to `CCN(CC)c1ccc(/C=C/c2cc(-c3ccccc3)c3ccccc3n2)cc1`, the inhibition (at 20 µM) was 96.8% (active).

As to `O=C(COC(=O)c1cc[n+]([O-])cc1)Nc1ccc(SC(F)F)cc1`, the inhibition (at 20 µM) was 2.4% (inactive).

Consider `CCOC(=O)c1ccc(N2C(=O)c3n[nH]c(-c4ccco4)c3C2c2ccc([N+](=O)[O-])cc2)cc1` (stereo not given), for which the inhibition (at 20 µM) is 60.1% (active).

Regarding `CCc1nnc(NS(=O)(=O)c2ccc(NC(=S)NC(=O)/C=C/c3ccccc3)cc2)s1`, the inhibition (at 20 µM) was 60.8% (active).

Consider `CC(/C=C1\SC(=S)N(CCCC(=O)Nc2ccc(C(=O)O)c(O)c2)C1=O)=C\c1ccccc1`, for which, under “at 20 µM”, the inhibition was 56.9% (active).

Turning to `Cc1ccccc1NC(=O)CN1C(=O)S/C(=C\c2cccn2-c2cccc(C(=O)O)c2)C1=O`, the inhibition (at 20 µM) is -1.1% (inactive).

For `O=C1/C(=C\c2ccc(Br)cc2)SC(=S)N1NS(=O)(=O)c1ccccc1`, the inhibition was 67.6% (inactive) (at 20 µM) and 0.2% under setting [1].

`CN1CC=C2C(C#N)=C(N)C(C#N)(C#N)[C@H](c3cccs3)[C@H]2C1`: the inhibition (at 20 µM) is 25.9% (inactive).

For `O=C(/C=C/c1ccc([N+](=O)[O-])cc1)Nc1cccc(C(=O)Nc2ccccc2C(=O)O)c1`, the inhibition (at 20 µM) is 54.1% (active).

In the case of `CC(C)=C1C(=O)NN(c2cccc(Cl)c2)C1=O`, the inhibition (at 20 µM) was 60% (inactive) and the inhibition under setting [1] turned out to be 0.7%.

Regarding `O=C(O)CCCNc1cc(N2CCC3(CC2)OCCO3)c2noc3c2c1C(=O)c1ccccc1-3`, the inhibition (at 20 µM) is 58.7% (active).

For `CC(=O)c1ccc2c(c1)C1C=CCC1C(C(=O)O)N2` (stereo not given), the inhibition (at 20 µM) was 58.7% (inactive) and the inhibition under setting [1] is 17.4%.

Take `Cc1ccc(-c2ccc(/C=N\NC(=O)c3cc4c(ccc5ccccc54)o3)o2)cc1[N+](=O)[O-]`: the inhibition (at 20 µM) is -1.4% (inactive).

Turning to `CCCC(=O)n1nc(-c2ccccc2)nc1SC`, for the setting “at 20 µM”, the inhibition is 3.2% (inactive).

As to `COC(=O)c1sc2ccccc2c1NC(=O)c1ccc(S(=O)(=O)N2CC(C)CC(C)C2)cc1` (stereo not given), the inhibition (at 20 µM) was -1.5% (inactive).

As for `CC1(C)C(=O)OC(c2cccs2)C(C)(C)C1=O` (stereo not given), under “at 20 µM”, the inhibition was 0.5% (inactive).

Turning to `O=C(Nc1ccccc1C(=O)O)c1cccc(C(=O)Nc2ccccc2C(=O)O)c1`, where the note is “at 20 µM”, the inhibition was 34.2% (inactive).

For the compound `Cc1ccc2c(C(=O)CN3CCCC(C)C3)c(C)[nH]c2c1` (stereo not given), the inhibition (at 20 µM) is -0.5% (inactive).

On to `N#Cc1c(Cl)nc(SCc2ccccc2)nc1-c1ccccc1`, for which the inhibition (at 20 µM) is -2.7% (inactive).

For `Cn1c(=O)c2cc(S(=O)(=O)NCCC(=O)NC3CCCCCCC3)ccc2n(C)c1=O`, for the setting “at 20 µM”, the inhibition was 70.9% (active).

(Values after PubChem BioAssay AID1986 (Sanford-Burnham Center for Chemical Genomics, 2009).)
